Measured values from PubChem BioAssay (NCI).
The panel holds about 83,000 compounds, 20% with a hit somewhere; the sample as a whole holds those more often.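 Plates (96-well) were seeded with cells, treated with compound at one concentration, and incubated for 48 hours before percent growth was determined.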 A number with no mark means an inactive call. The source made the active and inactive calls. The calls were made as follows: active = growth percent below 10; inactive = the rest.

Key:
Test in all cases: NCI-60 one-dose screen, 48 h (100 = growth as untreated, 0 = no growth, -100 = all killed)
Details in all cases: 10 µM unless noted
SR leukemia = tested on: SR leukemia
RPMI-8226 leukemia = tested on: RPMI-8226 leukemia
OVCAR-8 ovarian = tested on: OVCAR-8 ovarian
OVCAR-5 ovarian = tested on: OVCAR-5 ovarian
OVCAR-4 ovarian = tested on: OVCAR-4 ovarian
SK-OV-3 ovarian = tested on: SK-OV-3 ovarian
OVCAR-3 ovarian = tested on: OVCAR-3 ovarian
HS 578T breast = tested on: HS 578T breast
NCI/ADR-RES ovarian = tested on: NCI/ADR-RES ovarian
IGROV1 ovarian = tested on: IGROV1 ovarian

SMILES	growth (SR leukemia)	growth (RPMI-8226 leukemia)	growth (OVCAR-8 ovarian)	growth (OVCAR-5 ovarian)	growth (OVCAR-4 ovarian)	growth (SK-OV-3 ovarian)	growth (OVCAR-3 ovarian)	growth (HS 578T breast)	growth (NCI/ADR-RES ovarian)	growth (IGROV1 ovarian)
CN(C)c1ccc2cc(-c3ccc(Cl)c(Cl)c3)c(N)nc2c1	-29% (active)	13.3%	21%	55.4%	9.09% (active)	60.4%	31%	62.4%	15.9%	–
Cc1cccc(-c2cc(O)c(C(=O)N3CCOCC3)s2)c1	25.5%	41.7%	46%	92.1%	77.3%	41.7%	–	53.8%	6.7% (active)	50%
Cc1cn(C2CCCCC2)c(=O)[nH]c1=O	111%	114%	106%	94.9%	90.8%	112%	110%	121%	109%	–
Cc1ccc(S(=O)(=O)N(CC[C@@H]2C[C@H]2c2cc3ccccc3o2)C(=O)NC2CCCCC2)cc1	100%	107%	98.8%	95.7%	93%	–	104%	89.8%	86.9%	95.8%
Cc1cc(=O)c2cc3nc(-c4cccnc4)oc3c(Br)c2o1	70.7%	90%	99.9%	90.1%	101%	195%	123%	116%	83.9%	–
COC(=O)CNC(=O)C(=O)c1c(O)c(O)c(C(C)C)c2cc(C)c(-c3c(C)cc4c(C(C)C)c(O)c(O)c(C(=O)C(=O)NCC(=O)OC)c4c3O)c(O)c12	15%	20.4%	13%	30.4%	-5.2% (active)	6.72% (active)	–	20.2%	20.9%	21.1%
Cc1ccc(S(=O)(=O)NN/C(N)=N\S(=O)(=O)c2cc(C)c(Cl)cc2SCc2ccccc2)cc1	70.4%	34.1%	109%	89.2%	89.5%	102%	121%	70.5%	97.1%	–
C[N+](C)(C)CCOC(OCC[N+](C)(C)C)(c1ccccc1)c1ccccc1	89.5%	106%	105%	104%	107%	103%	–	115%	97.9%	124%
Fc1ccc(Nc2nc3nonc3nc2Nc2ccc(F)cc2)cc1	7.15% (active)	6.64% (active)	8.53% (active)	-16.7% (active)	5.75% (active)	3.75% (active)	1.97% (active)	-1.86% (active)	3.98% (active)	–
COc1cc(NC(=O)c2cccc(-c3cc(=O)c4c(O)c(OC)c(OC)cc4o3)c2)cc(OC)c1OC	54.4%	27%	23.1%	77.4%	58.6%	–	23.8%	-3.91% (active)	49.4%	70.4%
CCn1c(Sc2nnc(NC(C)=O)s2)nc2c1c(=O)n(C)c(=O)n2C	98.1%	118%	99.7%	90.3%	101%	–	93.1%	86.2%	89.5%	98.2%
CCN(CC)CC(O)CNc1c2ccc(Cl)cc2nc2ccc(OC)cc12 (stereo not drawn)	0.563% (active)	-30.9% (active)	-40.3% (active)	-25.3% (active)	-4.45% (active)	–	-23.9% (active)	38.3%	-24.4% (active)	-24.9% (active)
COc1ccc(-c2cncnc2N)cc1OC	102%	96.8%	105%	110%	108%	-40.5% (active)	115%	107%	105%	–
NS(=O)(=O)c1cnccc1-n1ccc(=O)c(S(N)(=O)=O)c1	86.5%	60.4%	100%	89.7%	95.2%	81.1%	93.3%	64%	98.5%	–
COc1cc2c(cc1OC)-c1ccc3cc4c(cc3c1N(CCN(C)C)C2)OCO4	1.13% (active)	-41.1% (active)	-24.7% (active)	8.24% (active)	26.7%	-21.2% (active)	–	-2.39% (active)	72.3%	-31.2% (active)
COc1ccc(/C(C)=N/NS(=O)(=O)c2ccc(C)cc2)cc1OC	137%	95.3%	104%	109%	107%	86.8%	110%	97.2%	101%	–
Cc1ccc(/C(=N\N=C(N)N)c2ccccc2)cc1	10.8%	-7.92% (active)	22.4%	51.4%	15.8%	4.12% (active)	-38.5% (active)	31.5%	15.5%	–
CCN(CC)CCOC(=O)Nc1ccccc1Cl	102%	88.8%	104%	110%	120%	108%	108%	109%	110%	–
CN1CCN(c2ccc3nc(/N=C/c4ccc5sc(-c6ccc([N+](=O)[O-])cc6)nc5c4)sc3c2)CC1	91.9%	101%	99.6%	107%	105%	–	112%	114%	104%	114%
COc1cc2c(c(OC)c1OC)C(=O)/C(=C/c1cc(C)c(O)c(C)c1)S2	33.8%	21.8%	41.5%	65.2%	51.8%	–	8.16% (active)	29.4%	14.1%	45.7%
COc1ccc2c(c1)/C(=C\c1sc(=S)[nH]c1O)C(C(=O)O)=N2	110%	101%	99%	101%	101%	–	98.8%	94%	102%	107%
C=C(C=O)C1CCC2(C(=O)O)CCC3(C)C(CCC4C5(C)CCC(O)C(C)(C)C5CCC43C)C12 (stereo not drawn)	-2.18% (active)	-12.7% (active)	16.8%	–	34.2%	51%	-86.9% (active)	–	–	6.56% (active)
COc1ccc(NC(=O)c2cccc(-c3cc(=O)c4c(O)c(OC)c(OC)cc4o3)c2)cc1	80.8%	92.5%	80.6%	97.5%	97.5%	–	50.6%	56.1%	85.3%	–
CCCCN1CCN(c2ccc3nc(-c4ccc5nc(-c6ccc(OCC)c(OCC)c6)[nH]c5c4)[nH]c3c2)CC1	14.3%	-25.4% (active)	-11.9% (active)	37.7%	-77.4% (active)	–	–	35.2%	73%	15.1%
COc1cc(C(=O)/C=C/c2c(-c3ccc(F)cc3)nc3ncccn23)cc(OC)c1OC	9.6% (active)	11.3%	48.3%	–	46.5%	63.9%	19.1%	–	–	47.8%
COc1ccccc1NC(=O)Nc1ccc(-c2nc3ccccc3o2)cc1	69%	96.7%	102%	104%	95.3%	–	109%	99%	98.4%	104%
COc1cc(CNC(=O)/C=C/C=C/c2ccc3c(c2)OCO3)ccc1OCc1cn(-c2ccc(Cl)c(Cl)c2)nn1	24.8%	20.9%	11.3%	-19.8% (active)	-62.7% (active)	–	-62.8% (active)	7.23% (active)	15.9%	–
CCOc1ccc(-c2nc3ccc(-c4nc5ccc(N6CCN(C)CC6)cc5[nH]4)cc3[nH]2)cc1OCC	8.73% (active)	45.8%	14.8%	44.4%	7.29% (active)	–	-13.3% (active)	11.1%	104%	50.5%
O=C(NC(=S)Nc1ccc(-c2nc3ccccc3[nH]2)cc1)c1ccc2ccccc2c1	5.49% (active)	-6.21% (active)	28.8%	56.5%	-18.7% (active)	–	–	11.3%	28.8%	52.2%
